12-LOX inh – blocks human arachidonate 12S-lipoxygenase | P18054 | purified 12hLO, xylenol orange hydroperoxide absorbance | Potency, µM (top dose mostly 108 µM), without a hit: top-dose activity change, negative = inhibition, hits mostly inhibitors | 1.1% of 580,000 active
Target sequence (P18054 whole entry, looked up): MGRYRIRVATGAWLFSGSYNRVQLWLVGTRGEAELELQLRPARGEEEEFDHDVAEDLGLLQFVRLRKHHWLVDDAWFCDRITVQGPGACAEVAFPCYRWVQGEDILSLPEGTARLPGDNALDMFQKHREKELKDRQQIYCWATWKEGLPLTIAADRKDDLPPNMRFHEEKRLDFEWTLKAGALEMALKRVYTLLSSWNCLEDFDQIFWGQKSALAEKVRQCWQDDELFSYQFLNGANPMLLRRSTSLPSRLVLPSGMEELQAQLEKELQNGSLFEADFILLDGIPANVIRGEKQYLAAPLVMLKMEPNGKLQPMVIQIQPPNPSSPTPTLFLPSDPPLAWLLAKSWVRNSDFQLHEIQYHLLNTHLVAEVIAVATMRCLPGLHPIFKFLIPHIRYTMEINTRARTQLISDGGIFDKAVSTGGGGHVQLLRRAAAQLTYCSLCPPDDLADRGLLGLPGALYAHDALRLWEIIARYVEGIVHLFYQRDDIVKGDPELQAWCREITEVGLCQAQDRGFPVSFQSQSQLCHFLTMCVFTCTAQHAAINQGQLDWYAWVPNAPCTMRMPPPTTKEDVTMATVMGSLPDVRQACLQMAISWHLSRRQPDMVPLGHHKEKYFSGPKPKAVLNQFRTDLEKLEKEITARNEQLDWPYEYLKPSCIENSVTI
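Purified human 12hLO at 150 nM in 25 mM Hepes, 0.01% Triton X-100, pH 7.0, preincubated 15 min at room temperature with compound. Reaction started with 40 uM arachidonic acid, 30 min at room temperature. Hydroperoxide measured by Fe-xylenol orange, 573/405 nm absorbance ratio.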
DT40 TDP1 no CPT – qHTS for Inhibitors of human tyrosyl-DNA phosphodiesterase 1 (TDP1): qHTS in cells in absence of CPT. Potency, µM (doses to about 46.2 µM), for inactives: top-dose activity change, negative = growth inhibition, hits mostly inhibitors. 15% of 420,000 active. DT40 Tdp1-/- hTDP1 cells, no CPT, ATP luminescence, 48 h. AID 686978, 2013; note: nearly all actives have a fitted effect of over 55% in size
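No-CPT arm: Tdp1-/-;hTDP1 DT40 cells (400/well) plus compounds, incubated ≥48 hr at 37 °C. Readout CellTiter-Glo luminescence.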
RORgamma inh – blocks mouse ROR gamma transcriptional activity | Drosophila S2 Gal4-RORgamma UAS-luciferase reporter, 20 h | AID 2551 | 5.4% of 310,000 active | Potency, µM (series often up to 53.6 µM), without a hit: at the highest dose activity change, negative = inhibition, hits mostly inhibitors | P51450; note: nearly all actives have a fitted effect of over 60% in size
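Schneider cells (Drosophila), stable Gal4 DBD–ROR gamma + UAS-luc; 1 hr cmpd preincubation; Cu2+ induction 700 uM final; 20 hr ambient; luminescence.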
Gal4-VP16 FLuc – Gal4-VP16 reporter inhibition counter-screen; AID 2546; Drosophila S2 Gal4-VP16 UAS-luciferase, luminescence, 20 h; 3.5% of 310,000 active; Potency, µM (doses to about 53.6 µM), inactives show at the highest dose activity, negative = inhibition, usual class: inhibitors;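 note: Gal4-VP16 expression switched on by copper sulfate through the metallothionein promoter; nearly all actives have a fitted effect of over 50% in size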
ELG1 DNA repair – blocks ELG1-dependent DNA repair in HEK293T cells. HEK293T ELG1-luciferase reporter, luminescence, 16 h; DNA damage induced by 5-fluorouridine. Potency, µM (doses to about 46.1 µM), for the others: top-dose activity change, negative = inhibition, usual class: inhibitors. 2.3% of 330,000 active; note: nearly all actives have a fitted effect of over 55% in size
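Quantitative HTS, concentration-response format. 2,000 cells/well co-treated with 5-fluorouridine and compound, 16 hr in 5% CO2 at 37 °C; ONE-Glo luminescence read after 30 min.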
TDP1 cell CPT – DT40-hTDP1 cell growth loss with CPT; 12% of 420,000 active; chicken DT40 Tdp1-/-;hTDP1 cells + 20 nM CPT, ATP luminescence, 48 h; Potency, µM (series often up to 46.2 µM), for inactives: at the top dose activity change, negative = growth inhibition, actives largely listed as inhibitors; note: nearly all actives have a fitted effect of over 55% in size
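Cell growth measured by CellTiter-Glo luminescence after a minimum 48 h, 37 C compound exposure with 20 nM CPT in Tdp1-knockout DT40 cells stably expressing hTDP1, seeded 400/well; qHTS titration format.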
* marks the source's active call; other numbers are inactive results; ! = not confirmed by another sample; [ ] = another dose, or the depositor's remark. In the library only some 15% were active in any assay of this set; here they are far more common. Calls come from the whole dose curve; as a rule, active = well fitted curve in the direction sought with a large enough effect; inconclusive = small, poorly fitted or top-dose-only effect, or another doubt; inactive = no such curve, though single readings can be large; an effect the other way counts as inactive or inconclusive. % is set by controls: 0 for no effect and ±100 for the full control effect; potency is the fitted concentration of half-maximal effect.

`Cc1cccc(-n2ncc3c2CCCC3NC(=O)Cc2c(C)noc2C)c1C` (stereo not given) gave 12-LOX inh 0.0%, DT40 TDP1 no CPT inconclusive, RORgamma inh 19.6%, Gal4-VP16 FLuc 10µM*, ELG1 DNA repair inconclusive and TDP1 cell CPT inconclusive.
For O=C(O)c1cccc(O)c1O the results were 12-LOX inh -11.5%, DT40 TDP1 no CPT 1.5% and TDP1 cell CPT -7.0%.
`O=C(Nc1ccc(F)cc1)Nc1ccc(N2CCCC2)c(S(=O)(=O)Nc2ccccc2Cl)c1` gave 12-LOX inh -6.7%, DT40 TDP1 no CPT 23.1µM*, RORgamma inh inconclusive, Gal4-VP16 FLuc inconclusive, ELG1 DNA repair inconclusive and TDP1 cell CPT 23.1µM*.
For Cc1cccc(NC(=O)CC2CC3CCC2C3)c1 (stereo not given) the results were 12-LOX inh 1.8%.
For CN1C[C@H](NCc2cccc(Cl)c2)CCC[C@@H](C(=O)NCc2cc(F)cc(F)c2)CC1=O the results were 12-LOX inh 2.9%.
CCCN1C(=O)NC(c2ccc(Br)s2)C(C(=O)OC)=C1C (stereo not given) was read as 12-LOX inh -18.2%.
Screening O=C(Nc1ccc(N2CCOCC2)c(S(=O)(=O)Nc2ccccc2Cl)c1)c1ccc(F)cc1 returned 12-LOX inh inconclusive, DT40 TDP1 no CPT inconclusive, ELG1 DNA repair 18.3µM* and TDP1 cell CPT inconclusive.
Screening CCN1CC=C2C(C#N)=C(N)C(C#N)(C#N)C(c3cc(Cl)ccc3Cl)C2C1 (stereo not given) returned 12-LOX inh -13.3%, DT40 TDP1 no CPT 23.1µM*, RORgamma inh 0.1%, Gal4-VP16 FLuc -6.0%, ELG1 DNA repair -26.6% and TDP1 cell CPT 18.4µM*.
Screening C/C(=N\NC(=O)c1ccccc1O)c1ccc(Br)s1 returned 12-LOX inh -3.4%, DT40 TDP1 no CPT inconclusive, RORgamma inh 2µM*, Gal4-VP16 FLuc 2µM*, ELG1 DNA repair inconclusive and TDP1 cell CPT 14.6µM*.
For NC(=O)CSc1ncc(-c2ccc(F)cc2)o1 the results were 12-LOX inh -3.6%.
For CC(=O)N1CCN(C(=S)NC(=O)c2ccc(S(=O)(=O)N3CCOCC3)cc2)CC1 the results were 12-LOX inh inconclusive, DT40 TDP1 no CPT 0.1%, RORgamma inh 22.6%, Gal4-VP16 FLuc -4.4%, ELG1 DNA repair 0.7% and TDP1 cell CPT -5.0%.
For COc1ccc(NC(=O)N(Cc2cc3cc(C)ccc3[nH]c2=O)CC2CCCO2)cc1 (stereo not given) the results were 12-LOX inh inconclusive, DT40 TDP1 no CPT inconclusive, RORgamma inh 0.7%, Gal4-VP16 FLuc -0.2%, ELG1 DNA repair inconclusive and TDP1 cell CPT 18.4µM*.
Screening O=C(CSc1nc(Nc2ccccc2)nc(N2CCOCC2)n1)Nc1cccc([N+](=O)[O-])c1 returned DT40 TDP1 no CPT inconclusive, RORgamma inh inconclusive, Gal4-VP16 FLuc 0.4%, ELG1 DNA repair 20.6µM* and TDP1 cell CPT inconclusive.
For F[C@@H]1CN(Cc2cccnc2)C[C@@H]1OCc1nc2ccc(C(F)(F)F)cc2[nH]1 the results were 12-LOX inh 10.6%[176 µM].
`CCOc1ccc(/C=C2/SC(=S)N(n3c(C)ccc3C)C2=O)cc1` gave 12-LOX inh -15.4%, DT40 TDP1 no CPT inconclusive, RORgamma inh inconclusive, Gal4-VP16 FLuc 9.8%, ELG1 DNA repair 13.5% and TDP1 cell CPT -26.1%.
`O=C(OCc1c(F)cccc1Cl)c1ccccc1Nc1ccccc1` gave 12-LOX inh 4.7%.
For CCNC(=O)c1ccccc1SCc1ccccc1 the results were 12-LOX inh 0.7%, DT40 TDP1 no CPT -5.8%, RORgamma inh -18.3%, Gal4-VP16 FLuc -19.0%, ELG1 DNA repair 7.9% and TDP1 cell CPT -19.1%.
COc1ccc(NC(=O)c2ccc3c(c2)OCCN(c2ccccc2)C3)c(F)c1 was read as 12-LOX inh 0.9%[176 µM].
Screening COc1cc(CNc2ccc3[nH]c(=O)[nH]c3c2)ccc1OCc1ccccc1Cl returned 12-LOX inh inconclusive, DT40 TDP1 no CPT inconclusive, RORgamma inh -23.6%, Gal4-VP16 FLuc -20.5%, ELG1 DNA repair -2.3% and TDP1 cell CPT inconclusive.
Cn1cc(-c2nc3ccccc3[nH]2)c2ccccc21 was read as 12-LOX inh -18.4%, DT40 TDP1 no CPT inconclusive, RORgamma inh 0.5%, Gal4-VP16 FLuc -2.4%, ELG1 DNA repair inconclusive and TDP1 cell CPT inconclusive.
`COc1cccc(NC(=O)CN(C)C(=O)c2cc(-c3ccco3)nc3ccccc23)c1` gave 12-LOX inh inconclusive, DT40 TDP1 no CPT 18.4µM*, ELG1 DNA repair inconclusive and TDP1 cell CPT inconclusive.
Screening CC1CCC(NC(=O)c2ccc3c(c2)OCO3)CC1 (stereo not given) returned 12-LOX inh 123.8%, DT40 TDP1 no CPT -3.1%, RORgamma inh 10µM*, Gal4-VP16 FLuc inconclusive, ELG1 DNA repair inconclusive and TDP1 cell CPT inconclusive.
COC(=O)c1ccccc1NC(=O)COC(=O)c1ccco1 was read as 12-LOX inh -21.7%, DT40 TDP1 no CPT -5.5%, RORgamma inh 9.9%, Gal4-VP16 FLuc -1.2%, ELG1 DNA repair 4.0% and TDP1 cell CPT 7.2%.
Screening Cc1ccc2c(CN(C)Cc3ccccc3)cc(=O)oc2c1C returned 12-LOX inh 0.0%, DT40 TDP1 no CPT 14.6µM*, RORgamma inh inconclusive, Gal4-VP16 FLuc -4.6%, ELG1 DNA repair inconclusive and TDP1 cell CPT -22.3%.
`C#C[C@]1(OC(C)=O)CCC2C3CCc4cc(OC(C)=O)ccc4C3CCC21C` (stereo not given in full) gave 12-LOX inh -2.5%.
For O=C(c1ccc(C(F)(F)F)cc1)N1CC[C@H]2COC(=O)N2c2cc(F)ccc2C1 the results were 12-LOX inh 14.3%[176 µM].
Screening Cc1ccccc1OCCn1c(C)nc2ccccc21 returned 12-LOX inh -5.6%, DT40 TDP1 no CPT inconclusive, RORgamma inh 1.4%[1.91 µM], Gal4-VP16 FLuc 7.94µM*, ELG1 DNA repair -3.8% and TDP1 cell CPT inconclusive.
`CCOc1ccccc1NC(=O)CCC(=O)O` gave 12-LOX inh 0.2%, DT40 TDP1 no CPT -9.4%, RORgamma inh 1.9%, Gal4-VP16 FLuc -5.1%, ELG1 DNA repair 8.2% and TDP1 cell CPT -14.1%.
For Cc1cc(C)nc(SSc2nc(C)cc(C)n2)n1 the results were 12-LOX inh -22.0%, DT40 TDP1 no CPT inconclusive, RORgamma inh 5.62µM*, Gal4-VP16 FLuc 6.31µM*, ELG1 DNA repair -4.2% and TDP1 cell CPT inconclusive.
For COCC(=O)N[C@H]1C[C@@H](CO)N(Cc2cn[nH]c2-c2ccccc2)C1 the results were 12-LOX inh 19.4%.
`Cn1ncc2c(SCc3nc4ccccc4n3C(F)F)ncnc21` gave 12-LOX inh -8.6%.
Screening Cn1nccc1C(=O)NC(=S)Nc1cc(Cl)cc(Cl)c1 returned 12-LOX inh inconclusive, DT40 TDP1 no CPT -23.6%, RORgamma inh 2.51µM*, Gal4-VP16 FLuc 12.6µM*, ELG1 DNA repair -16.1% and TDP1 cell CPT 1.1%.

Compound activity from PubChem BioAssay.
